# Experimental data taken from the supplement of paper PMC12636033.
# ± gives the standard deviation of the averaged measurements. Over roughly 33,000 sequences, “E-score (rank enrichment, -0.5 to 0.5)” has its median near -0.0028; the highest 2% begin near 0.23. The sample as a whole holds a higher share of the highest values than the screen did.
# System: 2Sb-muMax20 (muMax20 with two 1,3-bis(methyl)benzene Cys staples, A13C/A17C and Q88C/A92C, C-terminal Lys)
# Experiment: PBM 8-mer E-score (E-score (rank enrichment, -0.5 to 0.5)); higher = stronger preferential binding
# Protocol: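 Protein binding microarray (universal PBM chip covering all 10-mers in fixed probe flanks) with chemically synthesized human Max(13-93) bHLH-LZ analogs (not full-length Max) bearing noncanonical residues (hArg, Tha, Aib, Nle at 65) and aromatic Cys staples. Read-out per 8-mer (and its reverse complement): E-score (rank-based enrichment, -0.5 to 0.5) and Z-score of median probe intensity.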
row,Sequence,PBM 8-mer E-score
1,GCACGGTA,-0.226 ± 0.0061
2,CCTTACAA,-0.0496 ± 0.00098
3,AAAGCGCA,0.0962 ± 0.09
4,GGAATTCC,-0.26 ± 0.055
5,ATATCCGC,-0.0334 ± 0.094
6,CCCCACAA,0.264 ± 0.0045
7,GTGTTTTA,0.098 ± 0.036
8,AAACACAA,0.153 ± 0.0061
9,CATTGCTA,0.102 ± 0.021
10,ATTACAGG,0.286 ± 0.0044
11,ATCTAGTA,-0.0228 ± 0.022
12,CACCTATG,-0.067 ± 0.015
13,TATTAGAA,0.259 ± 0.036
14,GGGCCGGA,-0.178 ± 0.071
15,CTATACCA,0.214 ± 0.036
16,ATGTGTTG,0.197 ± 0.039
17,CCATGGGA,0.123 ± 0.019
18,TAATGCTA,0.231 ± 0.044
19,AAAAAAAG,0.126 ± 0.056
20,AATGTGGC,0.0323 ± 0.0018
21,ACCCCTAT,0.252 ± 0.081
22,AGTTGGGC,0.0922 ± 0.0035
23,ACGTAGAA,-0.00421 ± 0.0043

row,Sequence,PBM 8-mer E-score
1,ATAAACGC,-0.0771 ± 0.058
2,ATAATGGC,0.012 ± 0.012
3,GAACCTTA,0.14 ± 0.038
4,AGCACGTG,0.431 ± 0.0076
5,AACATTAA,0.0201 ± 0.011
6,CCGCTGCC,-0.123 ± 0.029
7,ATACATTC,0.32 ± 0.023
8,CGGATTTA,-0.0345 ± 0.005
9,ATTAACTC,0.136 ± 0.005
10,GTATTTTA,0.0366 ± 0.0083
11,ATCAAGCA,-0.0166 ± 0.023
12,ATAACCTC,0.175 ± 0.016
13,GACCCACA,0.0373 ± 0.043
14,AGCCTGCC,-0.0253 ± 0.013
15,AAGATCTG,0.0847 ± 0.069
16,AGAAGTAA,0.141 ± 0.011
17,ACACATGA,-0.0128 ± 0.068
18,AAGTGTCC,0.0439 ± 0.046
19,CAGGAGAA,0.107 ± 0.037
20,CGGGATTA,0.032 ± 0.017
21,CCCCGCCG,0.161 ± 0.13
22,ACCGAGAG,-0.0606 ± 0.0036
23,ATCATAAG,0.217 ± 0.062

row,Sequence,PBM 8-mer E-score
1,ACTCTGTC,-0.111 ± 0.023
2,ACGCCCCG,-0.046 ± 0.025
3,AACGCCGT,-0.116 ± 0.032
4,ACCCTCCC,0.289 ± 0.04
5,CTGTTTCC,-0.0107 ± 0.033
6,CGTATACA,0.0906 ± 0.018
7,ATATATAA,0.221 ± 0.099
8,CTTCGTCC,-0.084 ± 0.06
9,AGGGTGGG,0.266 ± 0.032
10,ACATTGAT,0.105 ± 0.0059
11,GGGCAGAC,-0.0224 ± 0.074
12,TCATACAA,0.235 ± 0.035
13,CACCCCAG,0.262 ± 0.015
14,CGCTACCC,-0.0659 ± 0.038
15,AAAGCGGA,0.0459 ± 0.0043
16,ACACTACG,0.0974 ± 0.045
17,TACGAGGA,0.169 ± 0.069
18,GGCTCAAA,-0.232 ± 0.0071
19,CCACGTGA,0.377 ± 0.034
20,AAGGCCCC,0.068 ± 0.039
21,AATAGCAC,0.0775 ± 0.071
22,ACTTTCTC,0.0106 ± 0.018
23,ATAATTGA,0.258 ± 0.029

row,Sequence,PBM 8-mer E-score
1,CTATATAA,0.0927 ± 0.03
2,ACACATGG,0.145 ± 0.08
3,AAACACGT,0.238 ± 0.0029
4,CTTTACGA,-0.11 ± 0.061
5,GGACACAA,0.238 ± 0.045
6,GGGGATAA,0.234 ± 0.063
7,TCACGGGA,-0.0219 ± 0.047
8,GGTCCCGA,-0.305 ± 0.042
9,ACATGCAG,0.037 ± 0.07
10,GGGCATCA,0.0183 ± 0.046
11,TACCCCAA,0.29 ± 0.036
12,GGAAATTA,0.304 ± 0.016
13,CAATTGGG,0.233 ± 0.044
14,ATCACGTA,0.163 ± 0.032
15,ACAACAAA,0.189 ± 0.045
16,ACATGTAC,0.309 ± 0.014
17,AAGTTAAC,0.233 ± 0.052
18,ACGCGCCC,0.00592 ± 0.048
19,GGGGATAC,0.0267 ± 0.0099
20,CAATTGGA,0.105 ± 0.079
21,CCGGTATC,-0.171 ± 0.092
22,AACAATGG,0.0925 ± 0.024
23,CGAGAGCA,-0.0422 ± 0.048

row,Sequence,PBM 8-mer E-score
1,TATCAACA,0.0969 ± 0.067
2,ACTCGTAA,0.213 ± 0.042
3,CAGTATCC,0.0515 ± 0.025
4,TATCTTGA,0.163 ± 0.012
5,GGTGCCGA,-0.189 ± 0.027
6,CGCCCCCA,-0.0972 ± 0.11
7,ATACGCAA,0.303 ± 0.0063
8,AACCGGCC,-0.167 ± 0.021
9,ACGCCCCC,-0.18 ± 0.1
10,ATATTAAT,0.302 ± 0.02
11,GCCCCAAA,0.117 ± 0.0026
12,TCCCTGCA,0.0481 ± 0.0088
13,GAACACCC,-0.145 ± 0.022
14,CAGCGCGA,-0.0207 ± 0.052
15,GCTACCCC,-0.0378 ± 0.075
16,GGCTCGGA,-0.242 ± 0.019
17,CCCCCCCG,-0.2 ± 0.13
18,ACGGCAGC,-0.302 ± 0.045
19,ACCCGTAA,-0.0543 ± 0.035
20,ATATCCCG,0.0587 ± 0.04
21,GGCATGCA,-0.0517 ± 0.02
22,CGGGTTAA,-0.0694 ± 0.12
23,ACACTGCA,-0.0884 ± 0.039

row,Sequence,PBM 8-mer E-score
1,ACAACAAG,0.259 ± 0.0048
2,CGGTCGGA,-0.196 ± 0.0063
3,AATCTTCC,0.0406 ± 0.055
4,ATCTTACA,0.075 ± 0.012
5,ACAACCAT,0.266 ± 0.01
6,ACTGCATG,0.0264 ± 0.067
7,AACCGATA,-0.0929 ± 0.094
8,CACTAGGC,-0.0625 ± 0.012
9,TGCCCCCA,0.0887 ± 0.0026
10,GACTGAGC,-0.267 ± 0.057
11,ACACGTAG,0.0467 ± 0.016
12,CTAGGCAA,-0.167 ± 0.047
13,CAACACCC,0.252 ± 0.0077
14,ATGGGGGG,-0.078 ± 0.064
15,CAATTGCA,0.241 ± 0.03
16,AACATGTT,0.122 ± 0.0036
17,AATCACAC,0.131 ± 0.016
18,AACACGTC,0.0373 ± 0.11
19,AGTCATTA,0.0586 ± 0.056
20,CTCCAATA,0.0951 ± 0.05
21,ACATGTAA,0.217 ± 0.026
22,CTGGGGCA,-0.128 ± 0.0081
23,AACCATAT,0.232 ± 0.0038

row,Sequence,PBM 8-mer E-score
1,ACCCCTAA,0.218 ± 0.037
2,CCGCCTCG,-0.04 ± 0.07
3,ATGTAACG,0.0488 ± 0.0084
4,ATATCGAA,0.0967 ± 0.018
5,CACAGTAG,-0.0155 ± 0.0072
6,ATATATCA,0.18 ± 0.048
7,GGGCGGAA,0.111 ± 0.07
8,AGCGAAGA,-0.0699 ± 0.084
9,ATGGCCAC,-0.0293 ± 0.011
10,GCGACGCC,-0.126 ± 0.025
11,ACGAAGAA,0.2404 ± 0.0017
12,CACACGTG,0.338 ± 0.022
13,GATGCGAC,0.0229 ± 0.095
14,AACCACGT,0.304 ± 0.0045
15,ACAGTGAG,-0.03 ± 0.013
16,AGAAGATG,-0.0449 ± 0.09
17,CGATTGAC,-0.0145 ± 0.035
18,CCTGTTAG,-0.0682 ± 0.013
19,TATATGAA,0.159 ± 0.022
20,GCTACTAA,0.082 ± 0.075
